# Experimental data taken from ChEMBL document CHEMBL3988442, “University of Dundee, Small-Polar-MMV Screening Library” (2021).
# Out of some 48,000 compounds screened, about 13,000 (27%) showed an effect of 50% or more. Some of the results follow.
# Tested on: Wolbachia pipientis
# Test: Anti-Wolbachia Cell-Based Screen
# Assay type: functional
# Set-up: scale not given: in the data most compounds retested in dose-response had high values
# Conditions: 5 µM
row,SMILES,Percent Effect
1,O=C(O)[C@]12CCCN(Cc3cccnc3)[C@@H]1CCN(c1cnccn1)C2,-19.78%
2,O=C(COc1coc(CN2CCCCC2)cc1=O)Nc1ccc(Cl)cc1,-2.562%
3,COc1cccc(-c2noc(-c3ccc(NCCCO)nc3)n2)c1OC,11.35%
4,Cc1ccc(CN(C)Cc2nc3c(cnn3C)c(=O)[nH]2)o1,10.6%
5,CN1CCN(Cc2nc3ccccc3[nH]2)[C@H]2CS(=O)(=O)C[C@H]21,-11.18%
6,CC(=O)N1CCN(CCNS(=O)(=O)c2cccc(F)c2)CC1,146.4%
7,Fc1ccc(-c2noc(CN3CCC(c4cc[nH]n4)CC3)n2)cc1,-73.45%
8,Cc1nc(CN2C[C@@H]3CN(C(=O)c4cnccn4)C[C@@H]3C2)cs1.O=C(O)C(F)(F)F,0.3524%
9,O=C(C1CC(=O)N(c2ccccc2Br)C1)N1CCN(CC(F)(F)F)CC1 (centres undefined),5.588%
10,O=C(O)C(F)(F)F.c1csc(CN2CCCn3nnc(COCC4CC4)c3C2)n1,3.459%
11,Cc1cc(C)n(CC2CN(c3ccc(C#N)cn3)CCO2)n1 (centres undefined),119.8%
12,Cn1cc(CN2C[C@H]3CCC[C@@H](CNc4nccn4C)[C@H]3C2)cn1.O=C(O)C(F)(F)F,-10.56%
13,CN1CCCN(C(=O)NCCNc2ncccc2C#N)CC1,-11.99%
14,CC(C)CCN(C)Cn1ncc2cn(-c3ccccc3)nc2c1=O,5.11%
15,Cc1cc(=O)n2ncnc2n1CC(O)c1ccccc1 (centres undefined),-22.33%
16,O=C(c1ccnnc1)N1CCO[C@H]2[C@H](Oc3cccnc3)CC[C@@H]21,84%
17,Cc1nc(NC2(CN3CCCCC3)CCCCC2)c2cnn(C)c2n1,98.05%
18,Cc1ccc(CN2CC[C@@H](O)[C@@H]2Cc2ccccc2)o1.O=C(O)C(F)(F)F,1.325%
19,CC(C)c1cc(CN(C)C(=O)CN2CCNC2=O)no1,133%
20,CC(C)(C)c1noc(CNc2ccccc2N2CCC(O)CC2)n1,-3.978%
21,CC[C@@H]1N(Cc2ccco2)CCC[C@]12CCC(=O)N2C.O=C(O)C(F)(F)F,98.83%
22,CN(Cc1ccc(F)cc1)[C@@H]1CN(S(C)(=O)=O)C[C@H]1O,89.96%
23,CCCNC(=O)Nc1cc2c(cc1SC)OCCO2,21.87%
24,CCn1cc(NC(=O)C2CCN(Cc3noc(C4CC4)n3)CC2)cn1,113.1%
25,Cc1noc(C(C)Nc2ccc(N3CCOCC3)cc2C)n1 (centres undefined),200.3%
26,O=C(NCCN1CCc2ccccc2C1)c1scnc1Cl,7.313%
27,COCCN1C[C@H]2CN(C(=O)C3CC3)CCN2C1=O,0.212%

row,SMILES,Percent Effect
1,CC(C)Cn1cnnc1C1CCCN1C(=O)c1ccc(F)cc1F (centres undefined),-3.293%
2,CC(c1nc(C2CC2)no1)N1CCN(CCn2ccccc2=O)CC1 (centres undefined),-4.377%
3,CC(C)(O)CCc1ccc(C(=O)NCC2CCCOC2)cc1 (centres undefined),-16.45%
4,Cc1ccc(C2CCCN2Cc2nc(-c3ccco3)no2)cc1 (centres undefined),6.26%
5,COc1ccc(C2CC(=O)Nc3c2nc2n3CCCC2)cc1OC (centres undefined),9.396%
6,Cc1cc(F)c(C(C(=O)O)N2CCN(Cc3ccccn3)CC2)cc1Cl (centres undefined),7.172%
7,Fc1ccc(CC2CCN(Cc3cscn3)CC2)cc1,6.196%
8,OC1(CN(Cc2cccnc2)C2CCCCC2)CNCCOC1 (centres undefined),96.56%
9,COC1CCCN(C(=O)NCC(C)(C)SC)C1 (centres undefined),-6.562%
10,O=C(N[C@@H]1CNCCC[C@H]1O)c1ccc(OCCN2CCCC2)cc1,0.07573%
11,COc1ccc(CN2CCNC(=O)CC2)cc1SC(F)(F)F,-6.808%
12,Cn1cccc1-c1cc(C(=O)N2CC(c3cccnc3)C2)[nH]n1,-4.055%
13,OC1(CN2CCC(Cc3ncccn3)CC2)CCOCC1,87.8%
14,Cn1ncc2c(NCC3CCS(=O)(=O)C3)nc(C3CCCC3)nc21 (centres undefined),-5.604%
15,CSC1(CNC(=O)c2ccn(-c3ccccc3F)n2)CCOCC1,-3.806%
16,CC(C)(C)C(=O)NCCC(=O)NS(=O)(=O)c1ccc2c(c1)OCCO2,-7.979%
17,CS(=O)(=O)c1snnc1C1CCN(Cc2cccnc2)CC1,133.5%
18,O=C(C[C@H]1[C@H]2CN(c3ncccn3)C[C@@H]12)Nc1cccnc1.O=C(O)C(F)(F)F.O=C(O)C(F)(F)F,-0.113%
19,CSCc1ccc(CNC2CCCN(c3ccc(C)nn3)C2)o1 (centres undefined),95.39%
20,CCn1nnc(NCc2ccccc2OCc2ccc(Cl)cc2)n1,122%
21,COCCn1/c(=N\C(=O)CN(C)S(C)(=O)=O)sc2cc(OC)ccc21,-16.36%
22,CC(CNC(=O)c1cc(C2CC2)on1)N1CCc2ccccc21 (centres undefined),110.3%
23,Cc1cc(C2CCCN2C(=O)NCc2cccc(F)c2)on1 (centres undefined),-2.715%
24,Cc1cc(C(=O)NCC2SCCc3ccccc32)no1 (centres undefined),0.5755%
25,FC(F)(F)c1ccnc(N2CCCCCC2)c1,6.382%
26,CCc1ccsc1C(=O)N1CCN(C(=O)c2ccc(C)o2)CC1,-4.902%
27,C[S+]([O-])CCCNCc1cc(F)ccc1Br (centres undefined),11.95%
